From PubChem BioAssay (NCATS)
Records with an inconclusive call do not appear. Calls of active or inactive are those of the source. Calls come from the whole dose curve; as a rule, active = well fitted curve in the direction sought with a large enough effect; inconclusive = small, poorly fitted or top-dose-only effect, or another doubt; inactive = no such curve, though single readings can be large; an effect the other way counts as inactive or inconclusive.

Key:
[1] = qHTS of pediatric cancer cell lines to identify multiple opportunities for drug repurposing: Primary screen for SK-N-SH cells (AID 1347098); note: nearly all actives have a fitted effect of over 65% in size; note: potency is the fitted concentration of half-maximal effect
Outline: (§1)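 Cells (500-1,000/well) rested 5 h, then received compounds for 48 h; metabolically active cells were measured by CellTiter-Glo luminescence. Final concentrations spanned up to 46 µM (MIPE, 11-point) or 0.59 nM-46 µM (NPC, 8-point) in primary screens, 11-point in follow-ups.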

[2] = qHTS of pediatric cancer cell lines to identify multiple opportunities for drug repurposing: Primary screen for Rh18 cells (AID 1347102); note: nearly all actives have a fitted effect of over 65% in size; note: potency is the fitted concentration of half-maximal effect
Outline: (§2)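 Viability after 48 h compound treatment at 37C, 500-1,000 cells/well, read as ATP luminescence with CellTiter-Glo. Primary screens used 11-point (MIPE, 0.78 nM-46 µM) or 8-point (NPC, 0.59 nM-46 µM) final concentrations; follow-up screens used 11-point dilutions.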

[3] = qHTS of pediatric cancer cell lines to identify multiple opportunities for drug repurposing: Primary screen for RD cells (AID 1347104); note: nearly all actives have a fitted effect of over 55% in size; note: potency is the fitted concentration of half-maximal effect
Outline: (§3)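 ATP-based luminescence (CellTiter-Glo) quantifies viability after a 48-hour exposure. Compounds are dosed across 8 or 11 final concentrations; DMSO and 2.3 µM bortezomib serve as controls.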

[4] = qHTS of pediatric cancer cell lines to identify multiple opportunities for drug repurposing: Primary screen for MG 63 (6-TG R) cells (AID 1347105); note: nearly all actives have a fitted effect of over 50% in size; note: potency is the fitted concentration of half-maximal effect
Outline: as §3

[5] = qHTS of pediatric cancer cell lines to identify multiple opportunities for drug repurposing: Primary screen for control Hh wild type fibroblast cells (AID 1347106);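 note: series mostly up to about 46 µM; a drop in luminescence marks cytotoxicity and a rise apparent proliferation; nearly all actives have a fitted effect of over 55% in size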
Outline: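 Cells (500-1,000/well) in growth media were settled 5 h at 37 degrees C, then given compounds for 48 h. Viability was read as CellTiter-Glo luminescence. Primary runs used MIPE at 11 points (0.78 nM-46 µM) and NPC at 8 points (0.59 nM-46 µM); follow-ups used 11 points.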

[6] = qHTS of pediatric cancer cell lines to identify multiple opportunities for drug repurposing: Primary screen for Rh30 cells (AID 1347107); note: series mostly up to about 46 µM; nearly all actives have a fitted effect of over 75% in size
Outline: as §2

[7] = qHTS of pediatric cancer cell lines to identify multiple opportunities for drug repurposing: Primary screen for Rh41 cells (AID 1347108); note: nearly all actives have a fitted effect of over 70% in size; note: potency is the fitted concentration of half-maximal effect
Outline: as §3

[8] = qHTS of pediatric cancer cell lines to identify multiple opportunities for drug repurposing: Primary screen for BT-12 cells (AID 1347101); note: nearly all actives have a fitted effect of over 25% in size; note: potency is the fitted concentration of half-maximal effect
Outline: as §1

[9] = qHTS of pediatric cancer cell lines to identify multiple opportunities for drug repurposing: Primary screen for NB1643 cells (AID 1347099); note: nearly all actives have a fitted effect of over 50% in size
Outline: as §3

[10] = qHTS of pediatric cancer cell lines to identify multiple opportunities for drug repurposing: Primary screen for LAN-5 cells (AID 1347100)
Outline: as §2

[11] = qHTS of pediatric cancer cell lines to identify multiple opportunities for drug repurposing: Primary screen for OHS-50 cells (AID 1347103); note: nearly all actives have a fitted effect of over 40% in size; note: potency is the fitted concentration of half-maximal effect
Outline: as §1

[12] = qHTS of pediatric cancer cell lines to identify multiple opportunities for drug repurposing: Confirmatory screen for A673 cells (AID 1347110); note: potency is the fitted concentration of half-maximal effect; nearly all actives have a fitted effect of over 65% in size
Outline: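 Forty-eight-hour viability assay. Follow-up compounds ran at 11-point dilutions; positive control bortezomib at 2.3 uM final, neutral control DMSO.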

[13] = qHTS of pediatric cancer cell lines to identify multiple opportunities for drug repurposing: Confirmatory screen for SK-N-MC cells (AID 1347111);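 note: potency is the fitted concentration of half-maximal effect; cells exposed to compound for 48 h before the readout; nearly all actives have a fitted effect of over 70% in size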
Outline: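 SK-N-MC cells at 500-1,000 cells/well in growth media were pre-incubated 5 h, then exposed to compounds at 11-point dilutions for 48 h at 37 degrees C, 5% CO2. Viability was read as CellTiter-Glo luminescence.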

[14] = qHTS of pediatric cancer cell lines to identify multiple opportunities for drug repurposing: Confirmatory screen for BT-12 cells (AID 1347112); note: potency is the fitted concentration of half-maximal effect; nearly all actives have a fitted effect of over 55% in size
Outline: as §2

[15] = qHTS of pediatric cancer cell lines to identify multiple opportunities for drug repurposing: Confirmatory screen for LAN-5 cells (AID 1347113); note: potency is the fitted concentration of half-maximal effect; nearly all actives have a fitted effect of over 65% in size
Outline: as §2

[16] = qHTS of pediatric cancer cell lines to identify multiple opportunities for drug repurposing: Confirmatory screen for NB-EBc1 cells (AID 1347115); note: potency is the fitted concentration of half-maximal effect; nearly all actives have a fitted effect of over 45% in size
Outline: as §2

[17] = qHTS of pediatric cancer cell lines to identify multiple opportunities for drug repurposing: Confirmatory screen for BT-37 cells (AID 1347117);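 note: potency is the fitted concentration of half-maximal effect; viability measured after 48 h of compound exposure; nearly all actives have a fitted effect of over 55% in size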
Outline: as §2

[18] = qHTS of pediatric cancer cell lines to identify multiple opportunities for drug repurposing: Confirmatory screen for TC32 cells (AID 1347118)
Outline: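 TC32 cells, 500-1,000/well in growth medium, compound-treated 48 h at 37 °C; viability from CellTiter-Glo luminescence. Primary screen: MIPE 11-point (0.78 nM–46 µM final), NPC 8-point (0.59 nM–46 µM final); confirmatory at 11-point dilutions.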

Measured: Potency

Cc1oc(-c2ccccc2)nc1CCC(=O)c1ccc(CC2SC(=O)NC2=O)cc1 (stereo not given)
inactive: [1] | [2] | [3] | [4] | [5] | [6] | [7]

C/C=C(/C(=C/C)c1ccc(OC(C)=O)cc1)c1ccc(OC(C)=O)cc1
inactive: [1] | [8] | [2] | [3] | [5] | [6] | [7]

O=C(OCC(COC(=O)c1cccnc1)(COC(=O)c1cccnc1)COC(=O)c1cccnc1)c1cccnc1
inactive: [9] | [10] | [8] | [2] | [11] | [3] | [4] | [5] | [6]

c1ccc2occc2c1
inactive: [9] | [10] | [8] | [2] | [11] | [3] | [4] | [5] | [6] | [7]

COC(=O)c1cc(Cl)ccc1NS(=O)(=O)C(F)(F)F
inactive: [9] | [10] | [8] | [2] | [11] | [3] | [4] | [5] | [6] | [7]

O=C(O)CCC(=O)OC[C@@H](NC(=O)C(Cl)Cl)[C@H](O)c1ccc([N+](=O)[O-])cc1
inactive: [1] | [8] | [2] | [11] | [3] | [4] | [5] | [6] | [7]

Nc1c2ccccc2nc2ccccc12
active: [1] 9.7 µM | [11] 24.6 µM | [3] 15 µM | [7] 16.8 µM | [12] 6.57 µM | [13] 3.29 µM | [14] 3.69 µM | [15] 3.69 µM | [16] 6.57 µM | [17] 2.93 µM | [18] 2.93 µM

O=C1NC2CCCCN2C12CCN(CCCN1c3ccccc3CCc3ccc(Cl)cc31)CC2 (stereo not given)
inactive: [5] | [6]
active: [1] 27.3 µM | [8] 15.5 µM | [11] 27.6 µM

O=C(Nc1ccc(Cl)cc1)Nc1ccc(Cl)c(C(F)(F)F)c1
active: [1] 8.64 µM | [8] 9.78 µM | [11] 5.5 µM | [3] 11.9 µM | [4] 21.1 µM

OCCc1ccccc1
inactive: [9] | [10] | [8] | [2] | [11] | [3] | [4] | [5] | [6] | [7]

O=C1CC2(CCCC2)CC(=O)N1
inactive: [1] | [8] | [2] | [11] | [3] | [4] | [6] | [7]

O=C(CCOCCOCCOCCOCCC(=O)Nc1c(I)cc(I)c(C(=O)O)c1I)Nc1c(I)cc(I)c(C(=O)O)c1I
inactive: [9] | [10] | [8] | [2] | [11] | [3] | [4] | [5] | [6] | [7]

COc1cc(C(=O)OC(COCCC(C)C)CN2CCOCC2)cc(OC)c1OC (stereo not given)
inactive: [9] | [10] | [8] | [2] | [11] | [3] | [4] | [5] | [6] | [7]

CN1C(=O)CC(C)(c2ccccc2)C1=O (stereo not given)
inactive: [9] | [10] | [8] | [2] | [11] | [3] | [4] | [5] | [6]

COc1cc2c(cc1OC)CN(C(=O)[C@H](C)N[C@@H](CCc1ccccc1)C(=O)O)[C@H](C(=O)O)C2
inactive: [1] | [8] | [2] | [11] | [3] | [4] | [6] | [7]

CCOC(=O)Oc1ccc(CCNC(=O)[C@H](CCSC)NC(C)=O)cc1OC(=O)OCC
inactive: [9] | [10] | [8] | [2] | [11] | [3] | [4] | [5] | [6] | [7]

OC1(c2ccc(Cl)c(C(F)(F)F)c2)CCN(CCCC(c2ccc(F)cc2)c2ccc(F)cc2)CC1
active: [1] 24.4 µM | [8] 21.9 µM | [2] 23.7 µM | [11] 3.89 µM | [3] 21.1 µM | [4] 13.3 µM | [7] 16.8 µM

CCn1ccc(NS(=O)(=O)c2ccc(N)cc2)nc1=O
inactive: [1] | [2] | [11] | [3] | [4] | [5] | [6] | [7]

O=C(Nc1ccc(Cl)cc1)Nc1ccc(Cl)c(Cl)c1
active: [1] 12.2 µM | [11] 24.6 µM | [3] 23.7 µM
inactive: [5]

Cc1oc(=O)oc1COC(=O)[C@@H]1N2C(=O)[C@@H](NC(=O)[C@H](N)c3ccccc3)[C@H]2SC1(C)C
inactive: [1] | [8] | [2] | [11] | [3] | [4] | [5] | [6] | [7]

CCOCCn1c(C2CCN(CCc3ccc(C(C)(C)C(=O)O)cc3)CC2)nc2ccccc21
inactive: [9] | [10] | [8] | [2] | [11] | [3] | [4] | [5] | [6] | [7]

N#CC1(c2ccc(F)cc2)CCC(=O)CC1
inactive: [9] | [10] | [8] | [2] | [11] | [3] | [4] | [5] | [6] | [7]

Cc1cc(O)c2c(O)c3c(O)cccc3cc2c1
inactive: [9] | [10] | [8] | [2] | [11] | [3] | [4] | [5] | [6] | [7]

CC1CCCCN1CCCOC(=O)c1ccc(OC2CCCCC2)cc1 (stereo not given)
active: [11] 24.6 µM
inactive: [9] | [10] | [2] | [3] | [4] | [5] | [6] | [7]

CCC(C(=O)OCCN1CCOC(c2ccccc2)C1C)c1ccccc1 (stereo not given)
inactive: [9] | [10] | [2] | [3] | [4] | [5] | [6] | [7]

CN(C)C(=O)CNC(=O)Cc1ccccc1
inactive: [9] | [10] | [8] | [2] | [11] | [3] | [5] | [6] | [7]

CCC(CN)=C(c1ccccc1)c1ccccc1
inactive: [9] | [10] | [8] | [2] | [3] | [4] | [5] | [6] | [7]

CCC(C(=O)NC(=O)NC(C)=O)c1ccccc1 (stereo not given)
inactive: [9] | [10] | [8] | [11] | [3] | [4] | [5] | [6] | [7]

CCOC(=O)c1ccc(NC(=O)CN2CCCCC2)cc1
inactive: [9] | [10] | [8] | [2] | [11] | [4] | [6] | [7]

Clc1ccc2c(c1)Nc1ccccc1S2
inactive: [9] | [10] | [2] | [4] | [5] | [6]

COc1c(N2C[C@@H]3CCCN[C@@H]3C2)c(F)cc2c(=O)c(C(=O)O)cn(C3CC3)c12
inactive: [9] | [10] | [8] | [2] | [11] | [4] | [5] | [6] | [7]

Cc1cccc(N(C)C(=S)Oc2ccc3c(c2)CCC3)c1
inactive: [9] | [10] | [2] | [3] | [4] | [6] | [7]

CO/N=C(/C(=O)N[C@@H]1C(=O)N2C(C(=O)[O-])=C(C[n+]3ccn4ncccc43)CS[C@H]12)c1nsc(N)n1
inactive: [9] | [10] | [8] | [11] | [3] | [4] | [5] | [6] | [7]

CC(C)(C)C(O)/C=C/c1ccc2c(c1)OCO2 (stereo not given)
inactive: [9] | [10] | [8] | [2] | [3] | [4] | [5] | [6] | [7]

CCCCC/C=C\C/C=C\CCCCCCCC(=O)NC(C)c1ccccc1 (stereo not given)
inactive: [9] | [10] | [2] | [3] | [4] | [5] | [6]
